Data: PubChem BioAssay (NCATS)
Values joined by “and” are separate entries in the source; they are usually repeats but may differ in a detail not shown here. Equal entries are not always repeated. Records with an inconclusive call do not appear. Active and inactive are the calls of the source. The call rests on the fitted dose curve; in most records, active means well fitted curve in the direction sought with a large enough effect; inconclusive means small, poorly fitted or top-dose-only effect, or another doubt; inactive means no such curve, though single readings can be large; an effect the other way counts as inactive or inconclusive.

Legend:
[1] = qHTS for Activators of Parkin Expression: LOPAC Validation Assay (FLuc Reporter) (AID 720573)
Method in brief: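 Cells seeded, 24 h; compounds pinned, 7-pt dose response; 24 h at 37 C/5% CO2; volume reduced; FLuc reagent 10 min RT; luminescence read. Normalization: DMSO = 0, positive control = 100%.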

[2] = molecular target: T1, Hexokinase-4 (Homo sapiens) + Glucokinase regulatory protein (Homo sapiens) (UniProt P35557+Q14397); assay: qHTS assay for inhibitors of recombinant human GCK-GKRP interaction: Diaphorase-coupled assay (AID 743205)
Method in brief: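 25 mM Hepes pH 7.6, 5 mM glucose, 0.4 mM ATP, 4 U/ml G6PDH; 10 nM each GST-GCK/FLAG-GKRP. Kinetic fluorescence read, 1/min × 30 min. Normalized: DMSO ± enzyme = max/min.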

[3] = molecular target: T1, Hexokinase-4 (Homo sapiens) + Glucokinase regulatory protein (Homo sapiens); assay: qHTS assay for inhibitors of recombinant human GCK-GKRP interaction: ADP-Glo assay (AID 743206);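 further: plate controls were DMSO plus enzyme for no effect and no enzyme for full effect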
Method in brief: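 GST-GCK and FLAG-GKRP (15 nM each in the dispensed mix, with 2 uM S6P) react with 0.4 mM ATP and 5 mM glucose (final) in Hepes pH 7.6 for 60 min at room temperature. ADP is measured by ADP-Glo luminescence.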

[4] = molecular target: T1, Hexokinase-4 (Homo sapiens) + Glucokinase regulatory protein (Homo sapiens); assay: qHTS assay for inhibitors of recombinant human GCK-GKRP interaction: HTRF assay (AID 743207); further: potency means the concentration at half of the fitted maximal effect
Method in brief: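 5 nM GST-GCK + 5 nM FLAG-GKRP + 2 uM S6P, pH 7.1 buffer (25 mM Hepes, 2 mM MgCl2, 25 mM KCl, 1 mM DTT, Tween/BSA); pin-transferred cpd; anti-FLAG XL665/anti-GST K; 60 min RT; HTRF.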

[5] = qHTS Assay for Identifying Gametocytocidal Compounds (AID 743244); further: potency means the concentration at half of the fitted maximal effect;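 on max response: on the % scale 0 is the no-effect control and ±100 the full control effect; actives lower the fluorescent signal which means gametocytes are killed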; conditions: P. falciparum 3D7 stage III-V gametocytes, alamarBlue, 72 h; max response: stronger effect = lower value
Method in brief: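 P. falciparum 3D7 stage III–V gametocytes (20,000 cells/well) were exposed to compounds for 72 h at 37 °C, 5% CO2. AlamarBlue was then added for 24 h; decreased resorufin fluorescence (Ex 525/Em 598 nm) indicated loss of viability.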

[6] = qHTS assay for measurement of the activity of small molecule inhibitors on Zika virus induced Caspase-3 activity in human astrocytoma cells (AID 1224859);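 further: plate controls were ZIKV-infected untreated cells for no effect and uninfected cells for full effect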
Method in brief: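 Luminescence read-out (Caspase-Glo 3/7, 30 min RT) of caspase activity in SNB-19 cells infected 6 h with ZIKV, 2 FFU/cell, after 1 h compound pretreatment; % inhibition from induction normalised to uninfected (0%) and infected (100%) wells.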

T1 sequence (P35557 whole entry, looked up): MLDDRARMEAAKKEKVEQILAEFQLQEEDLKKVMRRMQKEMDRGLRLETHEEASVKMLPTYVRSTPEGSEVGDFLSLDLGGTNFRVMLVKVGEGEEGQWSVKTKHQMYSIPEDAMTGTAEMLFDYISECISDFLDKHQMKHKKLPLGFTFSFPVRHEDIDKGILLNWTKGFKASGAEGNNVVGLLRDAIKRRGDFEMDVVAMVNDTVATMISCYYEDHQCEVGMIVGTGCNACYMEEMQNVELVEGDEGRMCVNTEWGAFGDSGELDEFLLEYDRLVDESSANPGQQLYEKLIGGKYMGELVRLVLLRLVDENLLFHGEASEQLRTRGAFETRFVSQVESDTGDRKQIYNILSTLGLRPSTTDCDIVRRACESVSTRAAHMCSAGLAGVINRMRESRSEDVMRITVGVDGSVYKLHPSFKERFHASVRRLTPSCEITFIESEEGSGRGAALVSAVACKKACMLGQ
T1 sequence (Q14397 whole entry, looked up): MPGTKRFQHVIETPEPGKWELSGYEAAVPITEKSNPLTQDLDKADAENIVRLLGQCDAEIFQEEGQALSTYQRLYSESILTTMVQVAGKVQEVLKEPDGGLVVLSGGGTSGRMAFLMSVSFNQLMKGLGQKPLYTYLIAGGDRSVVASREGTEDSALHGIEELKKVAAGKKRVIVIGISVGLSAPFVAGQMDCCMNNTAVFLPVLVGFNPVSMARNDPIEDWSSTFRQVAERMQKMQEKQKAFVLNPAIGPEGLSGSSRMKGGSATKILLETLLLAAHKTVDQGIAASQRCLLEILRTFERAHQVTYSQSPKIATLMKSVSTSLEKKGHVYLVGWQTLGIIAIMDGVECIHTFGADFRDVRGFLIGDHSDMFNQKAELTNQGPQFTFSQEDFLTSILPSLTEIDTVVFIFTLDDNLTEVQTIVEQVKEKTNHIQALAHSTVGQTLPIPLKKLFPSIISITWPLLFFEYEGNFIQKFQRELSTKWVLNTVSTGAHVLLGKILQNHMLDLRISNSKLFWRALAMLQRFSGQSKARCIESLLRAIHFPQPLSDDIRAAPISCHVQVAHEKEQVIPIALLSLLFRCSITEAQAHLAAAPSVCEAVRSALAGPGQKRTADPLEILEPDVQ

NC(=S)NCCC[C@H](N)C(=O)O
inactive: Potency [1] | outcome [2] | Potency [3] | Potency [4] | max response [5] 29.7% | Potency [6]

NCC1OC(O[C@H]2[C@H](O)[C@@H](OC3C(O)C(N)CC(N)C3OC3OC(CO)C(O)C(O)C3N)O[C@@H]2CO)C(N)C(O)C1O (stereo not given in full)
inactive: Potency [1] | outcome [2] | Potency [3] | Potency [4] | max response [5] 40.6% | Potency [6]

CNc1ncnc2c1ncn2[C@@H]1O[C@H](CO)[C@@H](O)[C@H]1O
inactive: Potency [1] | outcome [2] | Potency [3] | Potency [4] | max response [5] 31.8% | Potency [6]

NC(=S)c1ccc[n+]([C@@H]2O[C@@H](COP(=O)([O-])OP(=O)(O)OC[C@H]3O[C@@H](n4cnc5c(N)ncnc54)[C@H](OP(=O)(O)O)[C@@H]3O)C(O)C2O)c1 (stereo not given in full)
inactive: Potency [1] | outcome [2] | Potency [3] | Potency [4] | max response [5] 5.56% | Potency [6]

N#C/C(=C\c1ccc(O)c(O)c1)C(=O)NCCCc1ccccc1
inactive: Potency [1] | outcome [2] | Potency [3] | Potency [4] | max response [5] 8.54% | Potency [6]

CN(C)CCCO[C@@H]1[C@H]2OC(C)(C)O[C@H]2O[C@@H]1[C@H](O)CO
inactive: Potency [1] | outcome [2] | Potency [3] | Potency [4] | max response [5] 19.5% | Potency [6]

COc1ccccc1N1CCN(CCCCNS(=O)(=O)c2cccc3c(N(C)C)cccc23)CC1
inactive: Potency [1] | outcome [2] | Potency [3] | Potency [4] | max response [5] 10.4% | Potency [6]

CC(C)Cc1ccc([C@H](C)C(=O)O)cc1
inactive: Potency [1] | outcome [2] | Potency [3] | Potency [4] | max response [5] -6.28% and 20.5% | Potency [6]

Nc1ncnc2c1ncn2[C@@H]1O[C@H](COP(=O)(O)OP(=O)(O)OP(=O)(O)OP(=O)(O)OC[C@@H]2O[C@H](n3cnc4c(N)ncnc43)[C@@H](O)[C@H]2O)[C@@H](O)[C@H]1O
inactive: Potency [1] | outcome [2] | Potency [3] | Potency [4] | max response [5] 11.9% | Potency [6]

CCCCCCCCCCCCCCCCCCNC(=O)OCC(COP(=O)([O-])OCC[n+]1ccsc1)OC (stereo not given)
inactive: Potency [1] | outcome [2] | Potency [3] | Potency [4] | max response [5] 12.3% | Potency [6]

O=C(O)[C@@H]1C[C@H](C(=O)O)N1
inactive: Potency [1] | outcome [2] | Potency [3] | Potency [4] | max response [5] -2.93% | Potency [6]

O=Nc1ccc2oc(=O)ccc2c1
active: Potency [5] 1.78 µM
inactive: Potency [1] | outcome [2] | Potency [3] | Potency [4] | Potency [6]

CN(C)C(N)=NCCC[C@H](N)C(=O)O
inactive: Potency [1] | outcome [2] | Potency [3] | Potency [4] | max response [5] -2.52% | Potency [6]

CC(=O)/C=C1\C(=O)N(C)c2ccccc21
inactive: Potency [1] | outcome [2] | Potency [3] | Potency [4] | max response [5] -11.9% | Potency [6]

COc1ccccc1N1CCN(CCN(C(=O)c2ccc(I)cc2)c2ccccn2)CC1
inactive: Potency [1] | outcome [2] | Potency [3] | Potency [4] | max response [5] 4.76% | Potency [6]

CCCCC#Cc1nc(NC)c2ncn([C@@H]3O[C@H](CO)[C@@H](O)[C@H]3O)c2n1
inactive: Potency [1] | outcome [2] | Potency [3] | Potency [4] | max response [5] 34.4% | Potency [6]

O=[N+]([O-])c1ccc(CSc2ncnc3c2ncn3[C@@H]2O[C@H](CO)[C@@H](O)[C@H]2O)cc1
inactive: Potency [1] | outcome [2] | Potency [3] | Potency [4] | max response [5] 17.7% | Potency [6]

NC(=O)C1=CN(C2OC(COP(=O)(O)OP(=O)(O)OC[C@H]3O[C@@H](n4cnc5c(N)ncnc54)[C@H](OP(=O)(O)O)[C@@H]3O)C(O)C2O)C=CC1 (stereo not given in full)
inactive: Potency [1] | outcome [2] | Potency [3] | Potency [4] | max response [5] -6.13% | Potency [6]

N#C/C(=C\c1c[nH]c2ccccc12)C(=O)c1ccc(O)c(O)c1
inactive: Potency [1] | outcome [2] | Potency [3] | Potency [4] | max response [5] -1.71% | Potency [6]

CN(C)c1nc2c(Br)c(Br)c(Br)c(Br)c2[nH]1
inactive: Potency [1] | outcome [2] | Potency [3] | Potency [4] | max response [5] 21.9% | Potency [6]

OCC1O[C@H]([S-])[C@H](O)[C@@H](O)[C@@H]1O.[Au+] (stereo not given in full)
active: Potency [4] 15.8 µM | Potency [5] 2.82 µM
inactive: Potency [1] | outcome [2] | Potency [3] | Potency [6]

CC(=O)SCC[N+](C)(C)C
inactive: Potency [1] | outcome [2] | Potency [3] | Potency [4] | max response [5] 9.88% | Potency [6]

O=C(O)CC[C@@H](C(=O)O)N1C(=O)c2ccccc2C1=O
inactive: Potency [1] | outcome [2] | Potency [3] | Potency [4] | max response [5] -10.9% | Potency [6]

O=C(O)[C@@H]1C[C@@H](C(=O)O)N1
inactive: Potency [1] | outcome [2] | Potency [3] | Potency [4] | max response [5] 6.85% | Potency [6]

CSc1nc(N)c2ncn([C@@H]3O[C@H](COP(=O)(O)OP(=O)(O)OP(=O)(O)O)[C@@H](O)[C@H]3O)c2n1
inactive: Potency [1] | outcome [2] | Potency [3] | Potency [4] | max response [5] 11.9% | Potency [6]
